Drawing on PubChem BioAssay (NCI), this text covers growth for twelve compounds.

Common to all, as to test: NCI-60 one-dose screen, 48 h (100 = growth as untreated, 0 = no growth, -100 = all killed)
Details in all cases: 10 µM unless noted

Experiment [1] relates to DU-145 prostate.
In experiment [2] the test system is K-562 leukemia.
Experiment [3] deals with MALME-3M melanoma.
Experiment [4] concerns MDA-MB-231 breast.
For experiment [5], the system named is RXF 393 renal.
Experiment [6] relates to SF-268 CNS.
Experiment [7] concerns SF-295 CNS.
In experiment [8] the test system is SF-539 CNS.
The subject of experiment [9] is UACC-257 melanoma.
Experiment [10] concerns M14 melanoma.

The panel holds about 83,000 compounds, 20% with a hit somewhere; the sample as a whole holds those more often.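 Single-dose data. Exposure time 48 hours. Values below 10 considered active.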 A number with no mark means an inactive call. The source made the active and inactive calls.

`COc1cc(F)c(/C=C/c2cc(/C=C/c3cc(OC)c(OC)cc3F)n(-c3cc(F)cc(F)c3)n2)cc1OC`: the growth is 43.1% in experiment [1]; 20.3% in [2]; -6.11% (active) in [3]; 54.9% in experiment [4]; 85.6% in experiment [5]; 34% in experiment [6]. The growth is 54.2% in [7], 83.4% in experiment [8], 24% in experiment [9] and -19.5% (active) in [10].
In the case of `N#Cc1ccccc1OCC(=O)Nc1nc2c(s1)COc1ccccc1-2`, the growth is 114% in experiment [1]; 104% in [2]; 107% in [3]; 102% in [4]; 101% in experiment [5]; 104% in experiment [6]. Besides, the growth in experiment [7] is 79.5%; in experiment [8], 101%; in [9], 112%; in experiment [10], 105%.
Take `Cn1c(=O)c2c(nc(Nc3cc(=O)[nH]c(=O)[nH]3)n2Cc2ccccc2)n(C)c1=O`: the growth in experiment [1] was 2.17% (active); in experiment [2], 87.5%; in experiment [3], 103%; in experiment [4], 99.7%; in experiment [5] it was 81.7%; in experiment [6], 24.9%. The growth in experiment [7] was 101%; in experiment [8], 94.2%; in experiment [9] it was 47.3%; in experiment [10], 91.8%.
As for `COc1ccc(/C=C/C(=O)c2cc3c(N)c(C(=O)Nc4ccccc4)sc3nc2C)cc1`, the growth in experiment [1] is 10.9%; in experiment [2] it was 14.7%; in experiment [3], 58.1%; in experiment [4] it was 13.3%; in [5], -19.2% (active); in [6], 22.6%. Further, the growth is 11.6% in experiment [7], -27.3% (active) in [8], 69.5% in experiment [9] and 6.3% (active) in [10].
Turning to `COc1ccc(-c2c[nH]c(C(=O)O)c2-c2cc(OC)c(OC)c(OC)c2)cc1`, the growth in [1] is 49%; in experiment [2] it was 11.7%; in experiment [3], 33.7%; in [4] it was 57.7%; in experiment [5], -3.91% (active); in experiment [6], 64.9%. The growth in [7] is 23.6%; in [8] it was 2.29% (active); in [9] it was 78.8%; in experiment [10], 45.7%.
Consider `Nc1ccc(-c2ccc(N)c(Br)c2)cc1Br`, for which the growth in experiment [1] is 68.1%; in experiment [2], 22.4%; in experiment [3] it was 55.4%; in [4], 51.8%; in experiment [5], 57.5%; in [6] it was 44.3%. In addition, the growth in experiment [7] is 62.8%; in experiment [8], 29.5%; in experiment [9], 78.1%; in [10], 26.9%.
Take `COc1ccccc1/C=C1\COc2ccc(O)cc2C1=O`: the growth was 96.4% in experiment [1]; 6.88% (active) in experiment [2]; 79.9% in [3]; 121% in [4]; 92.1% in experiment [5]; 83.9% in experiment [6]. In addition, the growth in experiment [7] is 104%; in experiment [8], 92.5%; in experiment [9], 95.2%; in experiment [10], 77.8%.
As for `CCOC(=O)C(=Cc1ccc(C#N)cc1)C(=O)OCC`, the growth is 43.8% in experiment [1]; 3.59% (active) in [2]; -10.9% (active) in experiment [3]; 16.3% in experiment [4]; -62.5% (active) in experiment [5]; 28.1% in experiment [6]. Also, the growth was 95.3% in [7], -49.9% (active) in [8], 14.6% in experiment [9] and 27% in [10].
With `CCOC(=O)C1=C(C)N=C2SC=C(c3ccc(F)cc3)N2[C@H]1c1cn(-c2ccccc2)nc1-c1ccc(Cl)cc1`, the growth in [1] was 104%; in experiment [2], 102%; in experiment [3], 100%; in experiment [4] it was 88.5%; in experiment [5], 97.1%; in experiment [6], 92.4%. In addition, the growth was 99% in experiment [7], 101% in [8], 81.5% in [9] and 98.6% in experiment [10].
For the compound `N#C/C(=C\c1ccccc1Cl)c1cc2ccccc2[nH]1`, the growth is 100% in experiment [1]; 70.5% in experiment [2]; 92.8% in experiment [3]; 68.7% in [4]; 102% in experiment [5]; 96.3% in experiment [6]. In addition, the growth was 93.9% in [7], 89.4% in experiment [8], 94.2% in experiment [9] and 91.8% in experiment [10].
As for `N#CSc1c[nH]c2ccc(/C=C/C(=O)/C=C(/C=C/c3ccc4[nH]cc(SC#N)c4c3)OB(F)F)cc12`, the growth in [1] was 1.62% (active); in experiment [2] it was -27.2% (active); in experiment [3], -32.6% (active); in experiment [4], -35.9% (active); in experiment [5] it was -64.4% (active); in [6], 2.42% (active). The growth was 35.7% in experiment [7], -13.2% (active) in experiment [8], -29.8% (active) in [9] and -39.9% (active) in experiment [10].
In the case of `COc1ccc(/C=C(\C#N)c2cc3ccccc3[nH]2)cc1`, the growth in [1] was 31.1%; in experiment [2] it was 11.4%; in [3], 52%; in [4], 51.9%; in experiment [5], 48%; in experiment [6], 39.1%. For the same compound, the growth in [7] was 35.7%; in [8], 21.3%; in experiment [9], 52.2%; in experiment [10], 1.53% (active).
